Assay outcomes (PubChem)
The list is not random: actives were taken first. Their share in the collection is about 31%.
CYP2C9 act – increases human cytochrome P450 2C9 activity; activation factor at 5 µM; P11712; hit rate 1.4% among 96,000; recombinant CYP2C9, luciferin-H conversion, luminescence; active compounds read high; factor 1 = untreated enzyme, 0 = blocked;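 active means activation factor of 2 or more for CYP2C9 at a 5 µM dose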;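 further: 0 = sulfaphenazole-blocked wells and 1 = vehicle-only wells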
Target sequence (P11712 whole entry, looked up): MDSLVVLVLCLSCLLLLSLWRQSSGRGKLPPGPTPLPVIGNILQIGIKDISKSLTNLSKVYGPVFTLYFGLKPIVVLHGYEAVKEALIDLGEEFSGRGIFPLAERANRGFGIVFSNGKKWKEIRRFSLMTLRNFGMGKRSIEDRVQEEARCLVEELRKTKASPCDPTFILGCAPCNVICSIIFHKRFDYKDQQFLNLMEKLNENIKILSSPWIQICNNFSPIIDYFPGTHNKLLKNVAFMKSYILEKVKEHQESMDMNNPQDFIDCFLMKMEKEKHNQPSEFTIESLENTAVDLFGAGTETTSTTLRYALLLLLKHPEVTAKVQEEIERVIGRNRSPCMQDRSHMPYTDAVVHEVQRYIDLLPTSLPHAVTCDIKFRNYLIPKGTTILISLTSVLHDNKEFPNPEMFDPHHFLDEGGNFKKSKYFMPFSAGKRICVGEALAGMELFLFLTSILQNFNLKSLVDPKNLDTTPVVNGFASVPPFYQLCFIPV
CYP2C9 inh – blocks human cytochrome P450 2C9; P11712; CYP2C9 Supersomes, luciferin-H conversion, luminescence; inhibition, % at 5 µM; hit rate 20% among 96,000; AID 777;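 active means blocking of liver enzyme CYP2C9 beyond about 50% at 5 µM, limit read from the data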
CYP2C19 activ – cytochrome P450 2C19 (human) activation | P33261 | recombinant CYP2C19, luciferin-H EGE luminescence; active compounds read high; 0 = fully inhibited enzyme, 1 = untreated enzyme | 96,000 tested, under 10 active | activation factor at 5 µM;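 active means activation factor of at least 2 at 5 µM in the primary screen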;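 further: 0 = wells with 2.5 mM tranylcypromine and 1 = vehicle-only wells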
CYP2C19 inhib – human CYP2C19 inhibition | P33261 | CYP2C19 Supersomes, luciferin-H EGE luminescence, 30 min | hit rate 21% among 96,000 | AID 778 | inhibition, % at 5 µM;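 active means CYP2C19 inhibition above a set limit at 5 µM in the primary screen, cut at about 50% in these data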;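 further: plate controls were negative control wells for no effect and 2.5 mM tranylcypromine positive control for full effect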
An asterisk follows results filed as active.

SMILES	CYP2C9 act	CYP2C9 inh	CYP2C19 activ	CYP2C19 inhib
COc1ccc(NC(=O)c2cccc(F)c2)cc1Cl	1	2	0.5	49
CC1=C(C(N)=O)C(c2ccccc2)n2nc(-c3cccc(C)c3)nc2N1 (stereo unspecified)	1	-4	0.5	50*
COc1ccccc1NC(=O)CSc1nc(O)cc(=O)[nH]1	1.1	-5	1.2	-18
Cc1cc(NS(=O)(=O)c2ccc(Nc3nc(-c4sc(NC(=O)c5ccccc5)nc4C)cs3)cc2)no1	0.3	75*	1.2	-18
CCCC(=O)c1c(C)c2ccccc2n1C	1.1	-11	0.6	35
O=C(C1CCCCC1)N1CCN(c2ccccc2F)CC1	0.6	37	0.8	20
CCCCN(CC)C(=O)c1ccc(Cl)c(Cl)c1	1	1	0.2	84*
O=C(c1ccco1)N(CCC(c1ccccc1)c1ccco1)Cc1ccc(F)cc1 (stereo unspecified)	0.1	85*	0.7	34
CCN(CCCNC(=O)CCCN1C(=O)COc2ccc(C)cc21)c1cccc(C)c1	0.4	58*	0.5	50*
C/C(=N\NC(=O)COc1ccc([N+](=O)[O-])cc1)C(C)(C)C	0.9	8	0.8	23
N#C/C(=C/c1ccccc1)c1nn(CCO)c(N)c1C#N	0.2	77*	0.1	94*
COc1cc(CC(=O)NCCc2ccc(S(N)(=O)=O)cc2)cc(OC)c1OC	0.8	18	1.2	-15
O=C(NCc1ccco1)c1ccc(Cn2c(=O)c3sccc3n(Cc3cccc(F)c3)c2=O)cc1	0.1	85*	0.1	87*
COc1cc(-c2nnc3sc(C4CCCCC4)nn23)cc(OC)c1OC	0.2	77*	0.3	75*
CS(=O)(=O)Nc1cccc(C(=O)CC2(O)C(=O)Nc3ccc(Br)cc32)c1 (stereo unspecified)	1.3	-30	0.9	9
Cc1ccc(C(=O)Nc2cc(C)c(OCC(=O)N3CCOCC3)c(C)c2)cc1	0.2	78*	0.9	10
c1ccc(NCc2cccnc2)cc1	0.9	6	0.9	10
CC1CC(C)CN(c2ccc(-n3cnnn3)cc2[N+](=O)[O-])C1 (stereo unspecified)	0.8	19	0.4	64*
CSc1nc(C)cc(C)c1C#N	1	1	0.9	6
COc1ccc(C2(CNC(=O)Cc3ccc(OC)c(OC)c3)CCOCC2)cc1	1.2	-17	1.1	-11
Cn1c2c(c(=O)n(C)c1=O)C(C(F)(F)F)(C(F)(F)F)N=C(c1ccc(Cl)cc1)N2	0.1	89*	0.9	14
CCCC(=O)NCc1nc2ccccc2n1C	1.2	-21	1.1	-14
Cc1noc(C)c1S(=O)(=O)N(CC(=O)NCc1ccc2c(c1)OCO2)c1ccc(C(C)C)cc1	0.9	14	0.4	63*
Cc1cc(C)cc(-c2nnc(SCC(=O)N3CCN(C(=O)c4ccco4)CC3)o2)c1	2*	-103	0.5	50
O=C(NCc1ccc2c(c1)OCO2)c1cc(-c2ccccc2)on1	1.2	-16	1	4
SMILES	CYP2C9 act	CYP2C9 inh	CYP2C19 activ	CYP2C19 inhib
CCCCC(=O)Nc1ccc(C(=O)N2CCN(C)CC2)cc1	1.1	-9	1	3
COc1cc(C(=O)Sc2ccc(Cl)cc2)cc(OC)c1OC	0.9	6	0.7	31
CCOC(=O)COc1ccc(S(=O)(=O)N2CCN(c3ccccc3F)CC2)cc1	0.2	81*	0.3	68*
Cn1c(SCC(=O)Nc2ccc(N3CCOCC3)cc2)nnc1-c1ccccc1	0.9	7	1	1
CCOC(=O)c1cccc(NC(=O)CCS(=O)(=O)c2cccc3nsnc23)c1	0.3	72*	0.2	77*
COc1ccc(OC/C(O)=C(\C#N)c2nc3ccccc3[nH]2)cc1	1.1	-12	1.1	-14
CC(=O)c1ccc(N2CCN(C(=O)COc3ccc(F)cc3)CC2)c(F)c1	0.5	48	0.5	53*
CCOc1ccc(C2=Nn3c(nnc3-c3ccccn3)SC2)cc1	0.9	5	0.8	23
O=C(Nc1ccncc1)c1ccccc1F	0.6	45	0.4	64*
Cn1c(C(=O)OC(C(=O)NC2CCCC2)c2ccncc2)cc2sccc21 (stereo unspecified)	0.3	72*	0.1	95*
COc1ccc(-c2cc3ccccc3n2CC(O)CN2CCOCC2)cc1 (stereo unspecified)	0.4	63*	0	95*
O=C(CSc1nccn1-c1ncc(C(F)(F)F)cc1Cl)c1ccc(Br)cc1	0.4	62*	0.1	93*
COc1ccc(CC(CC(=O)O)C(=O)Nc2ccccc2)cc1 (stereo unspecified)	0.9	10	0.9	11
Cc1cc(C)c(S(C)(=O)=O)c(S(=O)(=O)c2ccc(Cl)cc2)n1	0.6	37	0.7	29
Cc1cccc(N2CCN(C(=O)CCCn3c(=S)[nH]c4cc5c(cc4c3=O)OCO5)CC2)c1C	0.4	59*	0.7	32
Cc1ccccc1C(=O)c1cccn1CC(=O)NCCN1CCN(c2cccc(C)c2C)CC1	0.5	46	0.2	83*
Cc1ccc(C(C)C)c(OC(=O)/C=C/c2ccccc2)c1	0.8	22	1	-4
CCc1cc(C=C(Cl)Cl)oc(=O)c1C	0.8	24	0.2	83*
O=c1[nH]c(=O)n(CCc2ccc(F)cc2)c(O)c1C=NCc1ccc2c(c1)OCO2	1.1	-10	1	-2
Cc1ccccc1CN1CCN(Cc2ccccc2C(F)(F)F)CC1	0.7	31	0.1	91*
CCOC(=O)C1=C(c2ccccc2)Nc2c(c(=O)n(C)c(=O)n2C)C1c1ccc(O)c(OC)c1 (stereo unspecified)	0.5	52*	1	-1
Nc1nc2c(s1)CC(c1ccccc1)CC2 (stereo unspecified)	0.6	45	0.3	69*
COCCNC(=O)c1onc(CSc2ccccc2)c1C(=O)O	0.7	34	0.8	25
CC(NC(=O)c1cncc(Br)c1)c1ccc(S(N)(=O)=O)cc1 (stereo unspecified)	0.9	12	1	-4
O=C(CSc1ccccc1Cl)N1CCC(c2nc3ccccc3s2)CC1	0.5	46	0.6	39
COc1ccc(C(C)=O)cc1COC(=O)c1cccc(N(C)C)c1	0.2	79*	0.3	72*
CCOC(=O)C1=C(C)NC(C)=C(C(=O)OCC)C1/C=C/c1ccccc1	0.3	70*	0.3	68*
COc1cccc(-n2nnnc2SCC(=O)NCc2ccco2)c1	1.3	-28	0.9	13
